Rows were chosen to be rich in hits. Some 3.9% of all compounds tested hit in one or more screens of this group.
TROY signal inh – TROY signaling inhibition; AID 1347056; hit rate 0.98% among 360,000; Q293 LMP1-TROYcd NF-kB luciferase reporter, 4 h; inhibition, % at 10 µM;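 active means compounds whose plate-normalised and pattern-corrected inhibition of the luciferase reporter signal at the single screening dose is 50% or more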
CF NFkB inh – cystic fibrosis NF-kB activation inhibition. KKLEB NF-kB-GFP reporter, PAF-induced, GFP fluorescence overnight. inhibition, % at 5 µM. hit rate 0.86% among 360,000;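 active means at least 50% inhibition at 5 µM, scaled per plate between neutral and stimulator controls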;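 further: PAF is a Pseudomonas aeruginosa culture filtrate used as stimulus; plate controls were PAF-stimulated DMSO wells for no effect and unstimulated DMSO wells for full effect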
Peg3 promoter – Peg3 promoter activity inhibition; hit rate 1.7% among 360,000; HeLa PEG-Prom luciferase reporter, luminescence, overnight; inhibition, % at 20 µM;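 active means inhibition of at least 50% at 20 µM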
HIF-2a inh – inhibitors of HIF-2a; hit rate 0.72% among 360,000; 786-0 RCC cells HIF-2a reporter, luciferase luminescence, overnight; AID 624352; inhibition, % at 18.8 µM;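 active means inhibition of the luminescence signal of 40% or more relative to plate controls, in a single-dose primary screen at 18.75 µM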
TWEAK Fn14 block – inhibitors of TWEAK-Fn14 interaction signaling | hit rate 2% among 360,000 | inhibition, % at 10 µM | TWEAK-stimulated Fn14 reporter cells, luciferase luminescence, 8 h; in the data active means inhibition above about 50%
KKLEB cytotox – reduces viability of KKLEB cystic fibrosis airway cells | AID 602141 | hit rate 0.36% among 360,000 | activity change (cytotoxicity), % at 5 µM | KKLEB CF airway cells viability, ATPlite luminescence, overnight; stronger effect = lower value; cells stimulated with P. aeruginosa culture filtrate;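 active means corrected activity change at or below -50% at 5 µM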
CF NFkB inh conf – confirmation of cystic fibrosis induced NF-kB inhibitors. KKLEB CF airway cells, PAF-induced NF-kB-GFP fluorescence, overnight. inhibition, % at 5 µM. hit rate 64% among 1,300. shares compounds with CF NFkB inh; in the data active means inhibition above about 40%;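 further: stimulus PAF is a Pseudomonas aeruginosa filtrate and not platelet activating factor; plate controls were DMSO wells with stimulus for no effect and unstimulated DMSO wells for full effect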
* marks the source's active call; other numbers are inactive results.

Results for Cc1ccc(C(=O)Nc2cccc(C(F)(F)F)c2)cc1NC(=O)c1cnnc2ccccc12 ?
TROY signal inh: -4; CF NFkB inh: 53*; Peg3 promoter: 17; HIF-2a inh: 2; TWEAK Fn14 block: -38; KKLEB cytotox: -25; CF NFkB inh conf: 52*

What do the screens show for `CN(Cc1cccc(C(F)(F)F)c1)C(=O)C1CCC(=O)N(CC2CCCCC2)C1` (stereo unspecified)?
TROY signal inh: -17; CF NFkB inh: -2; Peg3 promoter: -2; HIF-2a inh: -23; TWEAK Fn14 block: -36; KKLEB cytotox: -16

How did O=C(Cc1ccccc1)NC1c2ccccc2-c2ccccc21 do in these assays?
TROY signal inh: 6; CF NFkB inh: 5; Peg3 promoter: 9; HIF-2a inh: -5; TWEAK Fn14 block: -8; KKLEB cytotox: 2

Results for COc1ccc(-c2cc(=O)oc3cc(OC(=O)C4CCCCC4)ccc23)cc1 ?
TROY signal inh: 22; CF NFkB inh: 74*; Peg3 promoter: -13; HIF-2a inh: -7; TWEAK Fn14 block: 54*; KKLEB cytotox: 0; CF NFkB inh conf: 84*

Results for COc1ccc2[nH]c3c(c2c1)CCN1C(=O)C(CC(=O)NCCN2CCOCC2)C[C@H](C(=O)N2CCOCC2)[C@@]31C (stereo partly specified) ?
TROY signal inh: 8; CF NFkB inh: -30; Peg3 promoter: -14; HIF-2a inh: 3; TWEAK Fn14 block: 12; KKLEB cytotox: 21

What do the screens show for `Cc1cc(C)c2c(N)c(C(=O)c3ccccc3)sc2n1`?
TROY signal inh: -41; CF NFkB inh: -41; Peg3 promoter: -21; HIF-2a inh: -61; TWEAK Fn14 block: -24; KKLEB cytotox: 6

What do the screens show for `COc1ccccc1N(C)c1cc2c(c3c1ccn3C)C1CCC2O1` (stereo unspecified)?
TROY signal inh: 13; CF NFkB inh: 92*; Peg3 promoter: 33; HIF-2a inh: 16; TWEAK Fn14 block: 6; KKLEB cytotox: -18; CF NFkB inh conf: 31

Results for CC(C)c1nc(NCCO)c(C#N)c2c1CCCC2 ?
TROY signal inh: 51*; CF NFkB inh: 71*; Peg3 promoter: 10; HIF-2a inh: 36; TWEAK Fn14 block: 61*; KKLEB cytotox: -10; CF NFkB inh conf: 55*

Results for CC(C)=CCC/C(C)=C/CNC(=O)CC1C[C@H](C(=O)N2CCOCC2)[C@@]2(C)c3[nH]c4ccccc4c3CCN2C1=O (stereo partly specified) ?
TROY signal inh: 20; CF NFkB inh: -1; Peg3 promoter: 17; HIF-2a inh: 16; TWEAK Fn14 block: 21; KKLEB cytotox: 4

How did Cc1ccc(-c2n[nH]c(=S)n2/N=C/c2ccncc2)cc1 do in these assays?
TROY signal inh: 27; CF NFkB inh: 56*; Peg3 promoter: -6; HIF-2a inh: 17; TWEAK Fn14 block: 72*; KKLEB cytotox: -17; CF NFkB inh conf: 85*

What do the screens show for `O=C(/C(=C/O)N=Nc1ccc(Cl)cc1)c1ccncc1`?
TROY signal inh: -28; CF NFkB inh: -1; Peg3 promoter: 17; HIF-2a inh: 14; TWEAK Fn14 block: -6; KKLEB cytotox: 4

What do the screens show for `CC[N+](C)(CC)CCC(c1ccccc1)C1CCCCC1` (stereo unspecified)?
TROY signal inh: 21; CF NFkB inh: -9; Peg3 promoter: 14; HIF-2a inh: 20; TWEAK Fn14 block: 14; KKLEB cytotox: 3

What do the screens show for `COCCn1c(SCC(=O)Nc2cccnc2Cl)nc2cc(Cl)ccc2c1=O`?
TROY signal inh: -5; CF NFkB inh: -19; Peg3 promoter: 23; HIF-2a inh: 18; TWEAK Fn14 block: 3; KKLEB cytotox: -5

Results for COc1ccc(NC(=O)N2CCCC(c3nc(-c4ccc(OC)cc4)no3)C2)cc1 (stereo unspecified) ?
TROY signal inh: 33; CF NFkB inh: -5; Peg3 promoter: -122; HIF-2a inh: -78; TWEAK Fn14 block: 36; KKLEB cytotox: -3

How did Cc1ccc(NC(=O)Nc2cccc([N+](=O)[O-])c2)cc1F do in these assays?
TROY signal inh: 45; CF NFkB inh: 65*; Peg3 promoter: -183; HIF-2a inh: -241; TWEAK Fn14 block: 79*; KKLEB cytotox: -48; CF NFkB inh conf: 52*

Results for O=C(CN1C(=O)NC(Cc2ccccc2)C1=O)Nc1ccc(OC(F)(F)F)cc1 (stereo unspecified) ?
TROY signal inh: 15; CF NFkB inh: -4; Peg3 promoter: 12; HIF-2a inh: 7; TWEAK Fn14 block: -11; KKLEB cytotox: 2

Results for Cc1ccccc1-c1ccc(CN2C(C)C(=O)N(Cc3cn(Cc4ccco4)nn3)CCS2(=O)=O)cc1 (stereo unspecified) ?
TROY signal inh: 22; CF NFkB inh: 60*; Peg3 promoter: 27; HIF-2a inh: 2; TWEAK Fn14 block: -2; KKLEB cytotox: 7; CF NFkB inh conf: 19

Results for c1cnc2ccc(-n3ccnc3)cc2c1 ?
TROY signal inh: 23; CF NFkB inh: 55*; Peg3 promoter: 2; HIF-2a inh: 4; TWEAK Fn14 block: 22; KKLEB cytotox: -27; CF NFkB inh conf: 49*

How did O=C1OCCC1S(=O)(=O)c1ccc2ccccc2c1 (stereo unspecified) do in these assays?
TROY signal inh: 15; CF NFkB inh: -6; Peg3 promoter: 16; HIF-2a inh: 18; TWEAK Fn14 block: 11; KKLEB cytotox: -12

How did CC1CCCN(CCCOc2ccccc2-c2ccccc2)C1 (stereo unspecified) do in these assays?
TROY signal inh: -25; CF NFkB inh: -8; Peg3 promoter: 25; HIF-2a inh: 12; TWEAK Fn14 block: -2; KKLEB cytotox: 2

How did CC(=O)C1CCC2C3CCC4=CC(=O)CC[C@]4(C)[C@@]3(F)C(O)C[C@]12C (stereo partly specified) do in these assays?
TROY signal inh: 11; CF NFkB inh: 56*; Peg3 promoter: 12; HIF-2a inh: 27; TWEAK Fn14 block: -10; KKLEB cytotox: 26; CF NFkB inh conf: -50

Results for Clc1cncc(Cl)c1N/N=C/c1ccncc1 ?
TROY signal inh: 63*; CF NFkB inh: 81*; Peg3 promoter: -12; HIF-2a inh: 14; TWEAK Fn14 block: 59*; KKLEB cytotox: -42; CF NFkB inh conf: 78*

How did CCNCc1ccc(OCc2cccs2)c(OCC)c1 do in these assays?
TROY signal inh: -4; CF NFkB inh: 2; Peg3 promoter: 13; HIF-2a inh: 14; TWEAK Fn14 block: -18; KKLEB cytotox: 4

How did Cc1ccc(-c2cc(NC(=O)CCl)n(-c3ccccc3)n2)cc1 do in these assays?
TROY signal inh: -56; CF NFkB inh: -48; Peg3 promoter: 37; HIF-2a inh: -180; TWEAK Fn14 block: -17; KKLEB cytotox: -14

What do the screens show for `Cc1ccc(S(=O)(=O)Nc2nc3ccccc3nc2Nc2cccc(S(=O)(=O)N3CCCC3)c2)cc1`?
TROY signal inh: 54*; CF NFkB inh: 69*; Peg3 promoter: 37; HIF-2a inh: -49; TWEAK Fn14 block: 69*; KKLEB cytotox: -44; CF NFkB inh conf: 71*

What do the screens show for `O=C(NCc1ccccc1Cl)C1CCN(C(=O)c2sccc2-n2cccc2)CC1`?
TROY signal inh: 6; CF NFkB inh: -3; Peg3 promoter: 4; HIF-2a inh: 17; TWEAK Fn14 block: 1; KKLEB cytotox: 3

Source: PubChem BioAssay
